# Values without a mark were called inactive.
# Assays:
# [1] = test system: Caenorhabditis elegans dauer (daf-2(e1370)); assay: proportion of mobile C. elegans dauer larvae relative to DMSO control (fraction of DMSO control); higher = more viable, less nematicidal, active = 0.63 or less; extreme values may be limits of the assay; conditions: 60 µM; 5 days; temperature: 20 °C
# How it was run: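 Synchronized C. elegans daf-2(e1370) larvae were held at 25 °C for 48 h on MYOB plates with E. coli OP50 to form dauers, and about 20 dauers were added per 96-well well in liquid NGM. Compound was pinned to 60 µM final (0.6% v/v DMSO), and sealed plates were shaken at 200 rpm for 5 days at 20 °C. The proportion of mobile worms was scored under a dissection microscope relative to DMSO controls and averaged over two biological replicates.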
# Ditylenchus dipsaci = assay: proportion of mobile D. dipsaci (mixed stage) relative to DMSO control (fraction of DMSO control); higher = more viable, less nematicidal, active = 0.86 or less; extreme values may be limits of the assay; conditions: 60 µM; 5 days; temperature: 20 °C
# How it was run: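 Mobility, expressed relative to DMSO controls, is the mean of two biological replicates. The test organisms were D. dipsaci grown on pea plants in Gamborg B-5 agar and extracted into water by filter funnel, with about 20 added per well of a 96-well plate in distilled water. Compound was pinned to 60 µM final (0.6% v/v DMSO), plates were sealed and shaken at 200 rpm for 5 days at 20 °C, and mobile worms were scored under a microscope once 2 µL 1 M NaOH had been added.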
SMILES,proportion of mobile C. elegans dauer larvae [1],proportion of mobile D. dipsaci (Ditylenchus dipsaci)
Cc1ccc(-c2nnc(SCc3ccccc3C#N)o2)cc1,1,1
Cc1csc(NC(=O)CSc2nnc(-c3ccccc3Cl)o2)n1,1,1
CC(=O)Nc1ccc(C(=O)CSc2nnc(-c3cccc(Br)c3)o2)cc1,1,1
Cc1cc(C)c(CSc2nnc(-c3ccccc3)o2)c(C)c1,1,1
Clc1ccc(-c2noc(-c3ccccc3Br)n2)cc1,1,1
COc1ccccc1-c1noc(-c2ccccc2C)n1,1,1
COc1ccc(Br)cc1-c1noc(-c2ccncc2)n1,1,1
Cc1cc(Cl)ccc1OCc1nc(-c2cccnc2)no1,1,1
COc1cccc(-c2noc(-c3ccc(Cl)cc3)n2)c1,0.562 (active),1
CCOc1ccccc1-c1nc(-c2ccc(NC(=O)CCc3ccc(OC)cc3)cc2)no1,1,1
O=C(CSc1nnc(-c2ccccc2Cl)o1)NCc1ccccc1,1,1
Brc1ccc(CSc2nnc(-c3ccco3)o2)cc1,1,1
O=C(Nc1ccc(-c2noc(COc3ccccc3Cl)n2)cc1)c1ccccn1,1,1
Fc1ccccc1-c1nc(-c2ccc(Cl)cc2)no1,1,1
Cc1ccc(-c2noc(-c3ccc(C)cc3Cl)n2)cc1,1,1
COc1ccccc1-c1nnc(SCc2ccccc2C)o1,1,1
COc1ccc(-c2nc(-c3ccc(Cl)cc3)no2)cc1,1,1
CCOc1cc(-c2nc(-c3ccccc3OC)no2)cc(OCC)c1OCC,–,1
COc1ccc(-c2nnc(SCC(=O)Nc3ccc(C)cc3Br)o2)cc1,1,1

SMILES,proportion of mobile C. elegans dauer larvae [1],proportion of mobile D. dipsaci (Ditylenchus dipsaci)
COc1ccccc1-c1nnc(SCC(=O)Nc2ccc(Br)cn2)o1,1,1
CCOc1ccccc1-c1nc(-c2ccc(Br)cc2)no1,1,1
CCCCSc1nnc(-c2ccc(Br)cc2)o1,–,0.842 (active)
CN(C)c1ccc(-c2nnc(SCc3ccccc3)o2)cc1,1,1
O=C(CSc1nnc(-c2ccco2)o1)Nc1cccc2ccccc12,–,1
O=C(CSc1nnc(-c2ccccc2)o1)c1ccc(Br)cc1,1,1
COc1cccc(NC(=O)CSc2nnc(-c3ccc(C)cc3)o2)c1,1,1
CCCCc1ccc(-c2nc(-c3cccnc3)no2)cc1,–,1
O=C(Nc1ccc(-c2noc(-c3ccc(F)cc3)n2)cc1)c1ccc(Br)o1,–,1
Cc1cc(C)cc(-c2nc(-c3ccc(Cl)cc3)no2)c1,–,1
CC(C)C(=O)Nc1ccccc1-c1nc(-c2ccccn2)no1,1,1
COc1ccc(-c2noc(COc3ccc(Br)c(C)c3)n2)cc1,–,1
Cc1cc(Cl)ccc1OCc1nc(-c2ccc(F)cc2)no1,1,1
Cc1cc(C)c(OCc2nc(-c3ccncc3)no2)c(C)c1,–,1
COc1ccc(-c2nnc(SCC(=O)OCc3ccccc3)o2)cc1,1,1
Cc1ccc(OCc2nc(-c3ccc(Cl)cc3)no2)cc1C,1,1
COc1cccc(-c2nc(-c3ccc(F)cc3)no2)c1,1,1
Cc1ccc(-c2noc(COc3ccc(Br)cc3)n2)cc1,–,1
CN(C)C(=O)c1ccccc1-c1nc(-c2ccccc2Cl)no1,1,1

SMILES,proportion of mobile C. elegans dauer larvae [1],proportion of mobile D. dipsaci (Ditylenchus dipsaci)
COc1cccc(-c2noc(-c3ccc(C)cc3Cl)n2)c1,1,1
O=C(CSc1nnc(-c2ccco2)o1)Nc1cc(Cl)ccc1Cl,1,1
COc1cccc(-c2noc(COc3ccc(Cl)cc3)n2)c1,1,1
COc1nc(-c2ccccc2)ccc1-c1noc(-c2ccccc2C)n1,1,1
CCc1nc(-c2ccc(-c3ccccc3)nc2OC)no1,1,1
CCn1c(SCc2nc(-c3ccccc3)no2)nc2ccccc21,1,1
COc1ccc(-c2nc(-c3ccccc3Cl)no2)cc1,–,1
Brc1ccc(-c2nc(-c3ccccc3)no2)cc1,–,1
COc1ccc(-c2noc(COc3ccc(C)cc3Br)n2)cc1,1,1
COc1ccccc1-c1nc(-c2ccccc2Cl)no1,1,1
CCOc1nc(-c2ccc(C)cc2)ccc1-c1noc(-c2ccco2)n1,1,1
Cc1ccccc1-c1noc(-c2ccccc2C(=O)NCc2ccccc2)n1,–,1
CC(C)(C)c1ccc(OCc2nc(-c3ccccc3)no2)cc1,–,1
COc1ccc(-c2noc(COc3ccc(F)cc3)n2)cc1,1,1
Clc1cccc(-c2nc(-c3ccncc3)no2)c1,1,1
O=C(CSc1nnc(-c2ccccc2)o1)NCc1ccccc1,–,1
NC(=O)COc1ccccc1-c1nc(-c2ccccc2Cl)no1,1,1
COc1ccccc1-c1nc(-c2ccc(Cl)cc2)no1,–,1

# Source: the supplement of paper PMC11219838
